The record followed here is the supplement of paper PMC3334620.

The full ranking holds about 33,000 sequences; the median of “E-score (-0.5 to 0.5)” is about -0.035, and the highest 2% start at about 0.34. The sample holds the highest values, similar sequences and a random draw of the others, so the mix is not that of the screen.

The test deals with T1, Mot3 (UniProt P54785).
T1 sequence: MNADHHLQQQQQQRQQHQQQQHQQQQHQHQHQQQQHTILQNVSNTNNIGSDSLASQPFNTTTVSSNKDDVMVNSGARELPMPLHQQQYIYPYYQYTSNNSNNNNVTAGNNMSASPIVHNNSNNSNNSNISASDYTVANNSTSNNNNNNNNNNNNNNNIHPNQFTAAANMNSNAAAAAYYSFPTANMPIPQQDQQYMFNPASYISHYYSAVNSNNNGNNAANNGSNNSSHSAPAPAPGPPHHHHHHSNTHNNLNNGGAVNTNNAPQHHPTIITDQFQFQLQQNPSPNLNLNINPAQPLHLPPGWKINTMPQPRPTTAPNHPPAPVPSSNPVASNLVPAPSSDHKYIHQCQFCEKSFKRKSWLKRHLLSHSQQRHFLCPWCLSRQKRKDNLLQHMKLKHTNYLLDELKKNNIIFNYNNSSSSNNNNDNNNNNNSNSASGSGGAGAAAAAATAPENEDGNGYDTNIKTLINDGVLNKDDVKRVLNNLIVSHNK
The experiment in a line: PBM E-score (8-mer binding enrichment) (E-score (-0.5 to 0.5)); higher = stronger / more preferred TF binding. To be noted: protein concentration: 200 nM; construct: GST-full length. An outline of the steps: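 Yeast transcription factors carrying a GST tag, as full-length proteins or DNA-binding domains, were produced by PURExpress in vitro transcription/translation. About 100-200 nM protein was applied to universal all-10-mer Agilent arrays, double-stranded by primer extension on fresh or once-stripped slides. Bound protein was detected with fluorescent anti-GST, and scans were normalised with masliner. The Universal PBM Analysis Suite gave each ungapped eight-base word, pooled with its reverse complement, an E-score, a modified Wilcoxon-Mann-Whitney statistic.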
For the sequence AGTAGGCC, the “PBM E-score” value is -0.1.

For the sequence GTTTACAA, the “PBM E-score” value was found to be 0.336.

For the sequence GTATGTTA, the “PBM E-score” value came to 0.354.

As to CGTAGCCA, the “PBM E-score” value was -0.208.

Turning to CCCAGATC, the “PBM E-score” value was -0.111.

Consider CAGGAGGG, for which the “PBM E-score” value was -0.159.

On to AGGTAAAC, for which the “PBM E-score” value came out at 0.302.

For AGTGTGCG, the “PBM E-score” value was determined as -0.149.

For the sequence CCAGGAAG, the “PBM E-score” value was -0.078.

With AACTGGTG, the “PBM E-score” value was found to be -0.193.

In the case of ATCCGGTG, the “PBM E-score” value was 0.0537.

Take CTTAAGGC: the “PBM E-score” value is 0.314.

For CATGTAAA, the “PBM E-score” value is 0.436.

With TACAGGTA, the “PBM E-score” value is 0.393.

For the sequence CGGAAATA, the “PBM E-score” value is -0.206.

With TAAAGTCA, the “PBM E-score” value was 0.0168.

For the sequence GCGCCAGC, the “PBM E-score” value amounted to 0.128.

For GAGGAAAC, the “PBM E-score” value is -0.027.

On to GACATGTA, for which the “PBM E-score” value worked out at 0.355.

As to GGGCGTGA, the “PBM E-score” value worked out at -0.066.

With GATGGAAC, the “PBM E-score” value is -0.0944.

With ACCTAGCA, the “PBM E-score” value is 0.0477.

For GATAGGCA, the “PBM E-score” value stood at 0.473.

In the case of CTGCTGAC, the “PBM E-score” value was found to be 0.0167.

For the sequence AGGTAACC, the “PBM E-score” value is 0.321.

Regarding CGTACATA, the “PBM E-score” value was 0.305.

On to TAACATGA, for which the “PBM E-score” value stood at 0.363.

Consider AGGAACGC, for which the “PBM E-score” value was found to be 0.451.

CATTCCGC: the “PBM E-score” value was found to be -0.146.

ATAACACG: the “PBM E-score” value stood at 0.391.

On to GGACAGCA, for which the “PBM E-score” value is -0.224.

Regarding CCATGATA, the “PBM E-score” value was -0.147.

AGGATTGC: the “PBM E-score” value is -0.0652.

In the case of ACGTGTCA, the “PBM E-score” value came out at 0.342.

Consider CCAACTAA, for which the “PBM E-score” value was 0.0699.

In the case of CGTGTAAG, the “PBM E-score” value worked out at 0.38.

Regarding CTCACGAG, the “PBM E-score” value worked out at -0.266.

For the sequence CGTCGTAA, the “PBM E-score” value was found to be 0.0759.

As to GGCTCGTA, the “PBM E-score” value stood at 0.112.

In the case of CGGACAAC, the “PBM E-score” value was -0.0115.

Take TAGGCAGA: the “PBM E-score” value was 0.136.

Consider AGCTACAG, for which the “PBM E-score” value is -0.0877.

CTAAGGAC: the “PBM E-score” value was -0.231.

As for AAGGGGGC, the “PBM E-score” value amounted to -0.138.

Turning to TAATGTCA, the “PBM E-score” value is 0.139.

Consider GCTGCAAC, for which the “PBM E-score” value was -0.242.

On to CATGTTTC, for which the “PBM E-score” value was 0.24.

Consider AGATGTAA, for which the “PBM E-score” value is 0.272.

In the case of TGAGGCAA, the “PBM E-score” value came to 0.389.

Regarding AGGGATCC, the “PBM E-score” value was -0.223.

With CTTAGGTA, the “PBM E-score” value came out at 0.139.

Take GTATCGTA: the “PBM E-score” value was 0.197.

As for CAAGAGGA, the “PBM E-score” value amounted to 0.038.

Turning to ATGTTAAT, the “PBM E-score” value was found to be 0.338.

With AGTAAAAA, the “PBM E-score” value is 0.16.

With AAACGCTA, the “PBM E-score” value is -0.0463.

Take GGTATGTA: the “PBM E-score” value stood at 0.343.

Turning to ATGAACGC, the “PBM E-score” value is 0.145.

On to AACCGTAG, for which the “PBM E-score” value is -0.229.

As for GCGGACAC, the “PBM E-score” value is -0.3.

Regarding GCTTACAC, the “PBM E-score” value is 0.178.

In the case of GACCTTCA, the “PBM E-score” value is -0.083.

In the case of CAGGAACA, the “PBM E-score” value is 0.449.

On to ACCTTAAA, for which the “PBM E-score” value was -0.092.

As to AAATACCC, the “PBM E-score” value is -0.0215.

With ACTGTAAT, the “PBM E-score” value is 0.169.

For ATCAGCTG, the “PBM E-score” value was -0.0375.

Turning to TATTCACA, the “PBM E-score” value was 0.221.

For the sequence AAGTAAAG, the “PBM E-score” value was 0.131.

GGGGGCAC: the “PBM E-score” value amounted to -0.156.

Take GGCAGGAA: the “PBM E-score” value came out at 0.419.

For the sequence CAAGTCGG, the “PBM E-score” value was found to be -0.254.

Take CCCAGGCC: the “PBM E-score” value was -0.191.

ATTACGGG: the “PBM E-score” value is -0.00149.

For the sequence CGTGCCGC, the “PBM E-score” value amounted to -0.111.

On to AATAGGTG, for which the “PBM E-score” value turned out to be 0.0976.

For the sequence TAGGTATA, the “PBM E-score” value is -0.0008.

Turning to ACGGCGTG, the “PBM E-score” value was 0.0736.

With CCATGATC, the “PBM E-score” value was -0.251.

As for AACCATCT, the “PBM E-score” value was -0.143.

As for AGCGAAGC, the “PBM E-score” value was -0.0443.

On to CATGTTAA, for which the “PBM E-score” value is 0.411.

Take CACGGTCA: the “PBM E-score” value came to 0.212.

On to AAGTAGGA, for which the “PBM E-score” value is 0.2.

On to GTAACATA, for which the “PBM E-score” value is 0.26.

As for GACATGTC, the “PBM E-score” value is 0.191.

As to GGCAGGGA, the “PBM E-score” value worked out at -0.158.

Regarding GACAGGCC, the “PBM E-score” value came to -0.139.

For ACAAAGCC, the “PBM E-score” value was 0.0921.

As to AACATGTA, the “PBM E-score” value came out at 0.42.

Take CACGCTGG: the “PBM E-score” value was determined as -0.0203.

As to CACTGTGA, the “PBM E-score” value is -0.103.

Consider AGGAAATG, for which the “PBM E-score” value amounted to 0.262.

As to GAAAAGGC, the “PBM E-score” value was determined as 0.228.
